For 40 compounds, Percent Effect results are on record in ChEMBL document CHEMBL3988442, “University of Dundee, Small-Polar-MMV Screening Library” (2021).

The experiment addresses AMP-activated protein kinase, AMPK (Homo sapiens) (UniProt P54646+O43741+P54619+Q9UGJ0+Q9Y478+Q13131+Q9UGI9). The experiment in a line: AMP-dependent Kinase enzyme assay. An in vitro enzyme assay that detects ADP turnover that is directly proportional to AMPK activity. This uses naive AMPK that is activated during the assay with MK-8722. Also on record: scale not given: direction of the effect not stated beside the values. In kind it is functional. Conditions: 30 µM.
As for `CS(=O)(=O)NC(=O)c1ccn(-c2cccc(Br)c2)n1`, the Percent Effect came to 2.69%. For `Cc1ccc(CCCC(=O)N2CCC(=O)Nc3cccnc32)s1`, the Percent Effect is -8.96%. Next, `FC(F)(F)c1ccnc(N2CCC(c3nccn3CC3CC3)CC2)n1`: 19.6%; `O=C(NC1CCCCC1)N1CCC(n2cc(-c3ccccn3)nn2)CC1`: -1.68%; `O=C(C1CCOC1)N1CCN(CC2CC2)c2ccccc21` (stereo not given): 5.43%.

As to `O=C(c1cnco1)N1CCC(Cc2cccc3ncccc23)CC1`, the Percent Effect came out at 5.42%.

For the compound `Cn1ccnc1-c1nc(N2CCCCC2)ncc1-c1ccccc1F`, the Percent Effect was 9.62%.

As for `CN(CCCOc1ccccc1Cl)C(=O)CN1CCNC1=O`, the Percent Effect came to 10.2%.

`Cc1ccc2occ(CN3CCN(c4ncccn4)CC3)c(=O)c2c1`: the Percent Effect is -1.29%. Consider `Cc1cc(CC(=O)NC2CCCN(Cc3ccccc3)C2=O)n[nH]1` (stereo not given), for which the Percent Effect came to 9.56%. With `O=C(Cn1ccc(-c2ccccc2)n1)N1CCN(C(=O)C2CC2)CC1`, the Percent Effect is -3.88%.

Consider `NC(=O)CN(Cc1ncc(-c2ccccc2)o1)C1CCCC1`, for which the Percent Effect is -1.01%. `Cc1nonc1CN(C)c1nc(-c2ccco2)nc2c1CCN(C)CC2`: the Percent Effect came to 4.86%. Regarding `CCOc1cccc(C(C(=O)O)N(C)Cc2cc(C)no2)c1` (stereo not given), the Percent Effect is 7.67%. For `Cc1nn(C)c(C)c1C1COCCN1C(=O)CC(C)(C)C` (stereo not given), the Percent Effect is -3.31%. Take `CCc1csc(NC(=O)Nc2c(C)n[nH]c2C)n1`: the Percent Effect was -1.09%. On to `CC(NC(=O)c1ccc(C(N)=O)cc1)c1cccc(N2CCOC2=O)c1` (stereo not given), for which the Percent Effect was 4.89%. `O=C(Nc1ccc2c(c1)C(=O)NC2=O)c1ccc(Cl)s1`: the Percent Effect is -3.34%. `CC(C(=O)NC1(C#N)CCCCC1)N1CCc2c(ncn2C)C1` (stereo not given): the Percent Effect was -9.22%. The figure for `CCCC(=O)Nc1cnn(CC(=O)Nc2ccc(SC)cc2)c1` is -33.2%. Turning to `CC(C)C1C(=O)NCCN1C(=O)CCCc1nc(C(C)(C)C)no1` (stereo not given), the Percent Effect was -5.25%.

Turning to `COc1ccc(-n2cccn2)c(CN2CCOCC(CN(C)C)C2)c1` (stereo not given), the Percent Effect is 1.67%. With `CC(C)N(CC(=O)Nc1cccc(C#N)c1)C1CC1`, the Percent Effect was found to be 0.161%. Regarding `O=C(CCCn1cccn1)N1CCCC(n2cncn2)C1` (stereo not given), the Percent Effect came out at 5.88%.

With `O=C(C1CNCCN1C(=O)CCOc1ccccc1)N1CCCC1` (stereo not given), the Percent Effect was determined as 8.73%. On to `Cc1ccc(-c2ccccc2CC2CNCCNC2=O)c(C)c1` (stereo not given), for which the Percent Effect was 2.34%. Take `CCCC(=O)Nc1cccc(C(=O)N(C)CCCC2CCCO2)c1` (stereo not given): the Percent Effect is 7.97%.

As for `CC(=O)N1CCCC(C(=O)NCCc2ccc(F)c(Br)c2)C1` (stereo not given), the Percent Effect turned out to be 9.28%. For the compound `NCC(CO)Cc1ccc(OC(F)(F)F)cc1` (stereo not given), the Percent Effect is -4.6%. For the compound `CC(C)(C)c1ccc(C(=O)NCCCNC(=O)c2cnccn2)cc1`, the Percent Effect was determined as 8.31%.

For the compound `Cc1nnc(CCNC(=O)Nc2ccc(S(C)(=O)=O)cc2)[nH]1`, the Percent Effect was 6.21%.

With `c1cncc(CNCCc2cccs2)c1`, the Percent Effect is -7.73%.

With `COCc1ccccc1NC(=O)CCNC(=O)c1ccoc1`, the Percent Effect is -3.07%.

For the compound `Fc1ccc(C2CCCCN2Cc2cc(-c3ccccn3)no2)cc1` (stereo not given), the Percent Effect turned out to be 7.03%. The figure for `Cc1ccc(CN(C(=O)NCC2CCS(=O)(=O)C2)C2CC2)o1` (stereo not given) is -7.42%. The figure for `Cn1ccnc1-c1cn(CCCc2csc(N)n2)nn1` is -21%.

For `N#CC1(NC(=O)c2c(F)ccc(OC(F)F)c2F)CCOCC1`, the Percent Effect was -2.32%.

Take `N#Cc1cccc(N2CCC(CO)(CCCc3ccccc3)CC2)n1`: the Percent Effect was 6.03%. Take `Cc1ncc(C(=O)N2CCOC(C(=O)N3CCCCCC3)C2)c(C)n1` (stereo not given): the Percent Effect is -3.31%. The figure for `COCc1cccc(NC(=O)NCCCN(C)S(C)(=O)=O)c1` is -1.69%.
